In PubChem BioAssay AID1508600 (Functional Genomics Laboratory (NCATS/FGL), 2020):
In all, about 53,000 sequences went through this assay and about 3,700 (7%) were called active.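 The calls were made as follows: active = gene knockdowns whose robust z-score for IL-1 alpha signal is at least 2 or at most -2, so actives lie on both sides; inactive = the rest.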 Shown is part of a subset that was picked to be rich in actives.

Experiment: Components of the Cytosolic LPS Sensing Pathway: Gene Identification via Genome-wide siRNA Screen;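 also: robust z of the log signal after scaling to non-targeting control siRNA wells of the plate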
Settings: RAW264.7 macrophages, IL-1a HTRF, actives lie on both sides, screened at 100 nM (by protocol), cells primed 5 h with Pam3CSK4 first
How it was run: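 RAW264.7 mouse macrophages reverse-transfected with single siRNAs (100 nM final) for 48h, primed with Pam3CSK4 for 5 hours, then transfected with LipidA for 24 hour. Supernatant IL-1a read by HTRF; values normalized to negative-control median, log-transformed robust z-scores.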

| Sequence | z-score |
| --- | --- |
| GCAUACAAAUGCACAUUGATT against Lsg1 | 2.69 (active) |
| GGCUGUUCAAAAAUUUCGGTT against Sox17 | -0.261 (inactive) |
| GGUAGGAAACCUCUCAGAGTT against Kcnc1 | 0.85 (inactive) |
| GGGCCUCUUCCUUAAGCAUTT against Snx8 | -0.382 (inactive) |
| GCGCAUAUUUUAUCAACUCTT against Plcb3 | 0.38 (inactive) |
| GGUGUUGAGUGCACUACUGTT against Nckap5l | -2.2 (active) |
| CGGAGAGGAUUUCAUCGAATT against Azgp1 | 0.0877 (inactive) |
| GGCACUUCUUGGACAUCAUTT against Sfxn5 | -0.019 (inactive) |
| GGGUGCAUUUUAAAUACUATT against Spred2 | 0.73 (inactive) |
| CGAUAUCAAGAGUGCAUGATT against Gas6 | 2.97 (active) |
| GGAGAUGAGGAAGCUCUUCTT against Usp4 | -0.747 (inactive) |
| GCUUCGAGAGUCAACUAUGTT against Mecom | 0.232 (inactive) |
| GGAACCUAACAGAGAAACATT against Prpsap2 | -0.166 (inactive) |
| GGAAAAAGCUGUGAUACUUTT against Hspbap1 | -0.895 (inactive) |
| GGCACCAUCUAUUAUUUUCTT against Psmc3 | -2.45 (active) |
| GGAGCAAAUGAUCAAUAAATT against Serpina3b | -0.364 (inactive) |
| GGGCUAUGUACCCUAUAAUTT against Eps8l1 | -1.37 (inactive) |
| GGCAUUGGAAUAAAAUUUGTT against Rfk | 0.267 (inactive) |
| GCGCAGGAUGAGAAGUUCUTT against Slc43a3 | 3 (active) |
| GGCGAUCAGGCAUCAUCCUTT against Aox1 | -0.153 (inactive) |
| GUUUGGCCGAGUUCAUUUCTT against Pigu | 0.759 (inactive) |
| GGAACAGCAGCAGAGUGAATT against Gkap1 | -1.09 (inactive) |

| Sequence | z-score |
| --- | --- |
| GCAAAAUGGUUCCUUUGGATT against Sec24c | -0.396 (inactive) |
| CGAGAAAAUGGAUUCUACCTT against Atp10d | 0.314 (inactive) |
| GGACACAGACAUCCUCUUGTT against Sult5a1 | 1.04 (inactive) |
| GCUACAAAGAGUAAAACUGTT against Zfp251 | 1.01 (inactive) |
| GGAGCAAGAGUCUAAAUGATT against Rubcn | -2.23 (active) |
| GGCUAUUGUACAACUUAUATT against Pafah1b2 | 2.1 (active) |
| UCUAUCUCAUUACUAUUGUTT against Olfr190 | 0.649 (inactive) |
| CCGCCAGGGAAACAAAUACTT against Zfp414 | -1.21 (inactive) |
| CCGCGUGUGCUCCUUUUUGTT against Zcchc3 | -0.627 (inactive) |
| GGCCAUAGUGAAGAAAGAATT against Plaat3 | -0.754 (inactive) |
| UGUCAGUGCAGAAUAGCACTT against Olfr658 | -1.17 (inactive) |
| GCUCUACAUCGAAUUGCUGTT against Lig4 | 4.14 (active) |
| GGUAACAUGGCAGAUUUUATT against Aif1l | 0.618 (inactive) |
| GCCCGAUUAAAAUAAAUUGTT against Arih2 | 0.636 (inactive) |
| GGAGCAUGAGGAUUACUGUTT against Trafd1 | 0.731 (inactive) |
| CCAAGCUACCAGGGUUUUUTT against Abcb9 | 2.1 (active) |
| CGAAAAUAUGGAUACUACUTT against Ippk | 0.732 (inactive) |
| GGAGAAGCAAACUGCACCUTT against Cacng6 | 1.08 (inactive) |
| GCUGUACUAUCUUUUUCAUTT against Olfr165 | -0.0549 (inactive) |
| GGCUAUUGAGCUCUUUGUCTT against Qpctl | -0.661 (inactive) |
| CCUACCCGAUUAUUCUUACTT against C2cd2l | 0.125 (inactive) |
| GGACUUCUUCACCAUCUGGTT against Lcat | -1.3 (inactive) |

| Sequence | z-score |
| --- | --- |
| CCAGUCAAAUAUCCAUUAGTT against Scgb2b26 | -2.28 (active) |
| GCUACGAGAUUCUUGUUGCTT against Taar3 | -0.615 (inactive) |
| GCCUCUGAAAGUGUAAUUATT against Ccdc103 | 0.184 (inactive) |
| GGCAGUGGAGCUGGACAAATT against Nkx2-5 | 2.45 (active) |
| GGGAUACAGAUUUUGUUUATT against Olfr1261 | -0.116 (inactive) |
| GGAAAAAUGGAAACCUAAGTT against Nipal3 | 1.16 (inactive) |
| GGACGUAGAAGUUUGGGAGTT against Nupl2 | 1.39 (inactive) |
| GGAAUUUUAUGCCAAGAAUTT against Hip1r | -3.89 (active) |
| GGGCCAUUGUCAAGGUGAUTT against Olfr632 | -0.408 (inactive) |
| GCAGCUACUACACCAACCATT against Dlx2 | -2.46 (active) |
| GGACAACAAGAUCAGGACCTT against Akap4 | 0.535 (inactive) |
| GGAGGCCUUGUACUUACACTT against Rspo1 | 1.26 (inactive) |
| GGAAAAUACAGCGCGAAUUTT against Nexn | 1.4 (inactive) |
| GGUUGCUGGAUGUCAUCUCTT against Hpn | -2.05 (active) |
| GCCGAGAUGAGCUCCUAAUTT against Krt27 | 1.29 (inactive) |
| GCUCAAGAGUCUAACUCCCTT against Serinc4 | 0.558 (inactive) |
| GGCUCUAUAUCCAGCAGCATT against Srst | -1.1 (inactive) |
| GCGGCAUCUACUUAAUAUGTT against Acer2 | 2.12 (active) |
| GGUGCAGUUCAGCAACAAGTT against Mat2b | -1.65 (inactive) |
| GGACAAGCUGAGGUGAAAATT against Maats1 | -1.08 (inactive) |
| GCCGAGUCUCAGCUUGUAATT against Dnajc3 | 0.258 (inactive) |
| GGAAAGCUUGGACAUUAAGTT against Rps6kc1 | -0.0887 (inactive) |

| Sequence | z-score |
| --- | --- |
| GGAACAGCUGUGAUUAACGTT against Prdx4 | 0.343 (inactive) |
| GGUUCUAAAACUUAACAAGTT against Brf2 | 2.7 (active) |
| GGGAAUUCUCCUGUUUGCUTT against Plp2 | -2.22 (active) |
| GGAUCCUCGGGAGUACAUGTT against Crybg3 | 0.287 (inactive) |
| GGUAUUAUGACUGUAAAGGTT against Endou | 0.0412 (inactive) |
| GGAAGAGAAUAGAUCCUAUTT against Zbtb8a | -0.388 (inactive) |
| CCGAAGUGCAACAAGCCAATT against Abl2 | 1.17 (inactive) |
| GGCAGUGGGAUUACAAUGATT against Med12 | 2.02 (active) |
| GCACAGGUCUAAUUCGUCUTT against Grik1 | -2.78 (active) |
| GGCAAGAAGGACAAUGAGUTT against Mb21d2 | -2.82 (active) |
| GGAAAUCACCAUGCCCUCUTT against S100a8 | -0.0382 (inactive) |
| GGUGCAAACAGACACCAGATT against Dct | -0.982 (inactive) |
| GGCUAUCAUGAACUUGGAUTT against Gpd2 | -0.57 (inactive) |
| GGUAAUUAAUUCAAAGCAGTT against St8sia4 | -0.851 (inactive) |
| CGGCAAAUUCGUGAAAAGGTT against Olfr575 | 0.118 (inactive) |
| GCCAGUAAGGAAUUCAACUTT against C3 | -1.29 (inactive) |
| GGCUCAACGGCUUAGGGAATT against B3gat3 | 1.42 (inactive) |
| GGUGAAAUCCUGAUGUUUUTT against Vps33b | 0.301 (inactive) |
| GGCUUAAUUACACAUGUUCTT against Il6 | -1.09 (inactive) |
| GGUUAACCUGAGAAAAAUGTT against Mkrn1 | 0.734 (inactive) |
| GCUAAGAAUAGGAGUUAGATT against Ift57 | 0.419 (inactive) |
| GGUUGAAUAUACUUAGCACTT against Gm5082 | 0.947 (inactive) |

| Sequence | z-score |
| --- | --- |
| GCACCUGGAGUACAUAAAATT against Sh2d1a | -0.854 (inactive) |
| GGUCGCUGGAGACCUUAGUTT against Hjurp | -1.88 (inactive) |
| GCGACCGUAUUGUCACUUGTT against Arpc1a | -0.465 (inactive) |
| GGUGAACAGAAGGACAGAUTT against Gm4736 | 0.479 (inactive) |
| GGUUUGUGACAUUAUCUGCTT against Wrnip1 | 2.36 (active) |
| GGUGCUGAUGAAGUUCAUGTT against Ap1b1 | 1.47 (inactive) |
| CCGACUGCUCGUAAAUUCATT against Ndufa12 | 2.79 (active) |
| GGUGAUUGUUAGAGUUAAATT against Syt4 | 0.934 (inactive) |
| GGUGGUGGGUCCAAUUUUUTT against Jpt1 | 0.411 (inactive) |
| GGCAGAGAAUCAGCUCCUUTT against Il16 | 0.377 (inactive) |
| CGACGCAUUGAGGCAAUCUTT against Camsap3 | -0.483 (inactive) |
| GGAGACUCCAUACCAGUGUTT against Zfp329 | 1.78 (inactive) |
| CCAGCUUUGGGAAAUACCGTT against Sertad1 | -2.39 (active) |
| GGACAGAGCCUAGAAAACUTT against Mpdu1 | -1.15 (inactive) |
| CGAACAGAGUCUAAUCUCATT against Ptpn1 | 1.69 (inactive) |
| GGUAUGAUGAAAAUACACATT against Mmp1a | 2.56 (active) |
| GUCUGGAUAUUUGACACUATT against Tmem60 | -0.637 (inactive) |
| GGUUCUACAUGUGAAACAATT against Zfp143 | -2.15 (active) |
| GGGACAAAACCUUGAUGGUTT against Vmn1r200 | -0.254 (inactive) |
| GCAAAGUCCAGUGAACAACTT against Gtse1 | -1.15 (inactive) |
